The whole screen tested about 16,000 compounds, of which about 5,800 (36%) were called active. Roughly 23% stayed inconclusive and do not appear here. Some of the results follow. Unmarked numbers belong to inactive results. Calls come from the whole dose curve; as a rule, active = well fitted curve in the direction sought with a large enough effect; inconclusive = small, poorly fitted or top-dose-only effect, or effect the other way; inactive = no such curve, though single readings can be large or run the other way.
% is set by controls: 0 for no effect and ±100 for the full control effect.

In this assay the target is Cytochrome P450 2C19 (Homo sapiens) (UniProt P33261). The assay can be described thus: Cytochrome panel assay with activity outcomes. To be noted: recombinant CYP, pro-luciferin dealkylation, luminescence, p450-cyp2c19; series mostly up to 57.1 µM.
Cytochrome P450 2C19 (Homo sapiens), sequence (P33261 whole entry, looked up): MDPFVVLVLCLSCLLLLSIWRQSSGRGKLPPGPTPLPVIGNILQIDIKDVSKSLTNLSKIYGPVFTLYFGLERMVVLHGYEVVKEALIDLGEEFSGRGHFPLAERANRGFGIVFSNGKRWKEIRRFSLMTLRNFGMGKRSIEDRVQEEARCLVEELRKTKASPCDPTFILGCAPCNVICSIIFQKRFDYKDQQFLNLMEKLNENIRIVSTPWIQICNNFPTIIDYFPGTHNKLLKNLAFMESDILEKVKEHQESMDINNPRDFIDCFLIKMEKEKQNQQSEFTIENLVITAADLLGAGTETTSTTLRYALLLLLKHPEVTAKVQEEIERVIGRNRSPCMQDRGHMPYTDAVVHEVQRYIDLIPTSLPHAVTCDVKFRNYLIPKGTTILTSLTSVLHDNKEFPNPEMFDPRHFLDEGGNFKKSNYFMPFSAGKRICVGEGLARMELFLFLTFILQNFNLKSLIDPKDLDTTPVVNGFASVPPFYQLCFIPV
For orientation: AC50 means the concentration giving half of the maximal activity seen. Regarding `CC[C@H]1C2=C3C(CC[C@H]4C(OCc5ccc(F)cc5C(F)(F)F)OC[C@](C)([C@@H]34)N(C(=O)OC(C)(C)C)C2)C(COC)C1COC` (stereo partly specified), the AC50 result was “inactive”. On the same count and under the same terms, for `COc1c(C)c2c(c(O)c1C/C=C(\C)CCC(=O)O)C(=O)OC2` the value was “inactive”. On the same count and under the same terms, the same measure for `CCOC(=O)c1cc(-c2ccc(Cl)cc2)nc2c1c(C)nn2CCC#N`: 14.1 µM (active); for `COc1ccc2[nH]cc(CCNc3cc(-c4ccccc4C)ncn3)c2c1`: 7.94 µM (active). As for `COc1c2ccoc2nc2c(OC)c(OC[C@H](O)C(C)(C)O)ccc12`, the activity, negative = inhibition was 8.3% [at 25.6 µM]. For the compound `O=C(COc1ccc(/C=N/NC(=O)c2ccccc2)cc1)Nc1ccc([N+](=O)[O-])cc1`, the AC50 entry is “inactive”.

With `COc1ccc(CNc2ncnc3ccc(-c4ccc(C(=O)N(C)C)cc4)cc23)c(OC)c1`, the concentration at half-maximal activity (AC50) was 15.8 µM (active). With `CS(=O)(=O)Nc1cccc(-c2nc(NCc3cccs3)c3ccccc3n2)c1`, the half-maximal activity concentration (AC50) is 10 µM (active). Turning to `OCCN1CCN(CC/C=C2\c3ccccc3Sc3ccc(C(F)(F)F)cc32)CC1`, the AC50 result is “inactive”. `Cc1ccc(C2CC2C(=O)NN)cc1` (stereo unspecified): the AC50 is 3.55 µM (active). On the same count and under the same terms, the same measure for `COCCn1c(=S)[nH]c2cc(C(=O)NC(C)C)ccc2c1=O`: 15.8 µM (active); for `COc1ccccc1N1CCN(C(=O)C(NS(=O)(=O)c2cccs2)c2ccccc2)CC1` (stereo unspecified): 3.16 µM (active); for `COc1ccc2nc(SCC(=O)NN)cc(C)c2c1`: “inactive”. Still for that read-out and setting: for `CC(=O)c1cn(CC(=O)Nc2c(C)cccc2C)c2ccccc12` the value was 7.08 µM (active). Regarding `CCCOc1ccccc1-c1nc2n[nH]nc2c(=O)[nH]1`, the AC50 entry is “inactive”. The same measure, in the same setting: the same measure for `O=C(Nc1ccc2c(c1)OCCO2)C1CCN(C(=O)c2ccccc2)CC1`: 22.4 µM (active); for `CC(C)CN1CC2(CCN(C(=O)c3cccc(F)c3)CC2)C1`: “inactive”.

In the case of `COc1ccc(NC(=O)N2CCCC3(CCN(C(=O)c4csnn4)CC3)C2)cc1`, the AC50 result is “inactive”. On to `C[C@@H]1/C=C\CC(=O)OC[C@H](C)C(=O)N2CCC[C@@H]2C(=O)OC1`, for which the activity, negative = inhibition is 72.6% [at 11.4 µM].

With `CNCCc1ccccn1`, the activity, negative = inhibition is 6.91% [at 25.6 µM]. As for `O=C(C[C@@H](c1ccccc1)N1CCCCC1)c1ccccc1`, the concentration at half-maximal activity (AC50) is 2.51 µM (active).

As to `CC(C)=CCC/C(C)=C/CO/N=C1/C[C@@H](O)[C@@H](O)[C@@H]2[C@@H]3C(=O)N(C4CCCCC4)C(=O)[C@H]3CC[C@@H]12`, the activity, negative = inhibition is -41.2% [at 11.4 µM].

On to `c1ccc(C[C@@H](Nc2cccnc2)c2ccccc2)cc1`, for which the half-maximal activity concentration (AC50) is 1 µM (active). Still for that read-out and setting: the same measure for `Cn1c(=O)c2c(ncn2CCO)n(C)c1=O`: “inactive”; for `CCOC(=O)CSC1=C(C#N)C(C)C2=C(CCCC2=O)N1` (stereo unspecified): 0.708 µM (active); for `CN(C)C(=O)c1ccc(-c2ccc3ncnc(N4CCOCC4)c3c2)cc1`: “inactive”. On the same count and under the same terms, the same measure for `Cc1cc(N)n(-c2ccc3ccccc3c2)n1`: 25.1 µM (active).

Consider `COc1ccccc1CNc1ncnc2ccc(-c3cccc(NS(C)(=O)=O)c3)cc12`, for which the AC50 is 15.8 µM (active). Still for that read-out and setting: for `COCC(C)n1c(C)cc(C(=O)CSc2nnc(Nc3ccccc3F)s2)c1C` (stereo unspecified) the value was 2 µM (active); for `CCn1cc(C(=O)N/N=C(/C)c2ccc(F)cc2)c(=O)c2cc(F)c(N3CCCC3)cc21`, 4.47 µM (active); for `O=C(NCc1ccc(Cl)cc1)c1ccc(Cl)cc1[N+](=O)[O-]`, 1.26 µM (active). The same measure, in the same setting: for `CCN(CC)S(=O)(=O)c1ccc(OC)c(NC(=O)CSc2ccccc2)c1` the value was 11.2 µM (active); for `Fc1ccc(COc2ccc(Br)cc2CNCc2ccncc2)cc1`, 0.1 µM (active). Same read-out and setting: for `Nc1nonc1-c1noc(CCCN2C(=O)c3ccccc3C2=O)n1` the value was 3.98 µM (active).

As for `Cn1cc(-c2nc3cnc(N4CCNCC4)nc3n(Cc3ccc(F)cc3)c2=O)c2ccccc21`, the AC50 was 7.94 µM (active). Consider `CC1(C)CC(=O)C(C=NCCN2CCN(C(=S)Nc3ccc(F)cc3)CC2)=C(O)C1`, for which the AC50 was 10 µM (active). On the same count and under the same terms, for `CCC(=O)c1ccc(OCC(O)CN(CCc2ccccc2)Cc2ccccc2)cc1` (stereo unspecified) the value was 1.12 µM (active); for `CO[C@]1(NC(=O)[C@H](C(=O)O)c2ccc(O)cc2)C(=O)N2C(C(=O)O)=C(CSc3nnnn3C)CO[C@H]21`, “inactive”. Turning to `Cc1cccc(NC(=O)CC2Nc3cccc4cccc(c34)NC2=O)c1` (stereo unspecified), the AC50 was 2.24 µM (active). On to `Cc1cc2nc(C3CCCN(C(=O)NCc4ccccc4)C3)[nH]c2cc1C` (stereo unspecified), for which the AC50 was 20 µM (active). The same measure, in the same setting: the same measure for `CC(C)Cn1c(=O)n(C)c(=O)c2[nH]cnc21`: “inactive”. Consider `O=C(O)C[n+]1ccccc1`, for which the activity, negative = inhibition is -3.69% [at 11.4 µM].

`CC(C)NC(=O)c1ccccc1NC(=O)/C=C/c1ccc([N+](=O)[O-])cc1`: the AC50 result was “inactive”.

For the compound `COc1ccccc1C1(CC(=O)Nc2nccs2)CCOC(C(C)C)C1` (stereo unspecified), the AC50 was 1.58 µM (active). Regarding `CC(C)[C@](N)(C(=O)O)c1ccccc1`, the activity, negative = inhibition is 11.6% [at 11.4 µM]. As for `CC(=O)NCCNc1nc(-c2ccc(N(C)C)cc2)nc2ccccc12`, the AC50 entry was “inactive”. `Cc1ccc(Oc2nnc(-c3ccccc3)cc2C#N)cc1`: the AC50 result was “inactive”.

As to `Cc1nc(SCc2cccc(Oc3ccccc3)c2)n[nH]1`, the AC50 was 5.01 µM (active). In the case of `CCOC(=O)N/N=C1/C[C@@H](O)[C@@H](O)[C@@H]2[C@@H]3C(=O)N(C(C)(C)C)C(=O)[C@H]3CC[C@@H]12`, the activity, negative = inhibition was -19.4% [at 11.4 µM]. With `Cc1c(NC(=O)C(Sc2ccccc2)c2ccccc2)cccc1[N+](=O)[O-]` (stereo unspecified), the AC50 is 0.891 µM (active). Turning to `NC(=S)Nc1cccc2cccnc12`, the AC50 result is “inactive”. Still for that read-out and setting: the same measure for `COCCNc1nc(-c2ccc(C(=O)N(C)C)cc2)nc2ccccc12`: “inactive”; for `CCCCNc1nc(-c2ccccc2)c(C(=O)OCC)cc1C#N`: 17.8 µM (active); for `Cc1noc(C)c1-c1nccc(NC2CC2)n1`: 10 µM (active).

Turning to `CN(C)CC/C=C1\c2ccccc2CSc2ccccc21`, the AC50 entry was “inactive”.

For `CCN1CCc2nc(NC(=O)c3ccc4c(c3)OCCO4)sc2C1`, the AC50 was 15.8 µM (active). On the same count and under the same terms, the same measure for `CCCCCc1nc2c(C#N)c(-c3ccc(Cl)cc3)ccn2n1`: 7.94 µM (active). For `COCC(C)NCc1cccc(C)c1` (stereo unspecified), the AC50 result was “inactive”. Same read-out and setting: for `C=CCN=C(NC#N)SCc1ccccc1` the value was 14.1 µM (active); for `O=C(/C=C/c1ccco1)Nc1ccc(Oc2ccccc2)cc1`, 5.01 µM (active). On the same count and under the same terms, the same measure for `COc1ccc2cc(CCNC(=O)C3CC3)c(=O)[nH]c2c1`: “inactive”.

The values are drawn from PubChem BioAssay AID1851 (National Center for Advancing Translational Sciences (NCATS), 2009).
